Assay results published in ChEMBL document CHEMBL3988442, “University of Dundee, Small-Polar-MMV Screening Library” (2021).

Molecular target: T1, Aspartate--tRNA(Asp/Asn) ligase (Mycobacterium tuberculosis (strain ATCC 25618 / H37Rv)) (UniProt P9WFW3); also: in the data most compounds retested in dose-response had high values
T1 sequence (whole entry): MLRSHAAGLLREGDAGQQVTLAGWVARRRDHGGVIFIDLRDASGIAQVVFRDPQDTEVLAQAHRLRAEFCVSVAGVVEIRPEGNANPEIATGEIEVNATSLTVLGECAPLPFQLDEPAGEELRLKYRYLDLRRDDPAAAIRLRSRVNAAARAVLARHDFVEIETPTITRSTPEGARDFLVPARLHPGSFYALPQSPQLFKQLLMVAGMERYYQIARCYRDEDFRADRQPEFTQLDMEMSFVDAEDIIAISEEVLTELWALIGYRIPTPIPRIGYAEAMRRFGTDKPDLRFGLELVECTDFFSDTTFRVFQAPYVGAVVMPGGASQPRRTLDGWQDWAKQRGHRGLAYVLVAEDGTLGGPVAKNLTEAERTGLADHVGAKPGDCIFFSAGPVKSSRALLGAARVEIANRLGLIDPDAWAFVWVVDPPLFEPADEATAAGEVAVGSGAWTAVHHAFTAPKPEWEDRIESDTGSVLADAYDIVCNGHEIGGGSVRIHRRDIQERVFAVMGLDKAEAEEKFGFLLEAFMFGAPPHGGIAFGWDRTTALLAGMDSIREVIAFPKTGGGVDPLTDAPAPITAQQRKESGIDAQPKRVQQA
Experiment: Assay for Asp RNA synthetase-1 from Mycobacterium tuberculosis
Assay type: functional
Design: scale not given: direction of the effect not stated beside the values
Conditions: 30 µM

Row | Structure (SMILES) | Percent Effect
1 | CCn1cc(NC(=O)C2CCN(CCOC(C)C)CC2)cn1 | 2.5%
2 | CCc1nccn1C1CCCN(C(=O)c2cn3c(C)cccc3n2)C1 (stereo not given) | -4.04%
3 | c1ccc(Cc2noc(CNC3CCc4ncnn4C3)n2)cc1 (stereo not given) | -0.932%
4 | COCC1CC2(CCN(C(=O)c3ccc(OC)c(Cl)c3)CC2)CO1 (stereo not given) | 0.918%
5 | Cc1c(C2CCCN(C(=O)Cc3ccccn3)C2)n2c(nc1=O)CCC2 (stereo not given) | 2.63%
6 | CN1C(=O)C[C@@H]2[C@@H]1CCN2C(=O)c1ccc[nH]1 | -4.63%
7 | COCCc1ncc(CN2CCC(Oc3ccccc3C)CC2)cn1 | 1.13%
8 | N#Cc1ccc(OCCCN2CCc3cncnc3C2)cc1 | -3.6%
9 | CCC1=N[C@@]2(CC[C@@H]3CN(CC(=O)N(C)C)C[C@@H]32)C(=O)N1CC1CC1 | -4.18%
10 | O=C(NCC(=O)N1CCCCC1)c1ccc(Cl)cc1I | 0.257%
11 | Cc1cc(CN(C)C(=O)C2CCCN(C(=O)c3cccs3)C2)no1 (stereo not given) | 5.71%
12 | Cc1nc(CNCC2CCCN2c2cccnn2)no1 (stereo not given) | -2.08%
13 | Cc1cc(=O)[nH]c(SCC(=O)N(C)CC2Cc3ccccc3CN2C)n1 (stereo not given) | 1.96%
14 | CN(C)CC1CN(Cc2coc(-c3ccccc3Cl)n2)CCO1 (stereo not given) | -5.66%
15 | Cc1oc(C)c(C(=O)NCc2ccccn2)c1C | -4.72%
16 | c1ccc(-c2noc(CN3CCC(c4ccn[nH]4)CC3)n2)cc1 | 0.903%
17 | O=C(Cn1nc(-c2ccc(F)cc2)oc1=O)NCc1ccc(F)cc1 | -2.48%
18 | COC(=O)CNC(=O)CSCc1nc(O)c2cc(C(C)C)sc2n1 | -0.639%
19 | O=C(c1cccnc1)N1C[C@@H]2CC[C@H](C1)N(Cc1cc(F)ccc1F)C2 | 5.92%
20 | COc1ccc(CC(=O)N2CCCC2Cn2cccn2)cc1F (stereo not given) | -0.871%

Row | Structure (SMILES) | Percent Effect
21 | Cc1ccc(CN2CCCC3(CCN(S(=O)(=O)N(C)C)C3)C2)o1 (stereo not given) | 0.162%
22 | COc1ccc(C)cc1S(=O)(=O)NCC(c1cccn1C)N(C)C (stereo not given) | -4.54%
23 | Cc1ccoc1-c1nnc(CNCC2CCCN2c2cccnn2)o1 (stereo not given) | -2.62%
24 | CN(C)c1ncc(CN2CCOC(C(=O)Nc3ccccc3)C2)cn1 (stereo not given) | 6.13%
25 | Cc1cc2c(cc1C(=O)N1CC[C@H](CO)[C@@H](O)C1)OCCO2 | -0.915%
26 | O=C(c1ccccn1)N1C[C@@H]2CC[C@H](C1)N(C(=O)CCc1ccsc1)C2 | 0.446%
27 | CS(=O)(=O)N1C[C@@H]2CC[C@H](C1)N(Cc1cscn1)C2=O | 0.593%
28 | O=C(c1ccc[nH]1)N1C[C@H]2CC[C@@H]1CN(c1ncccn1)C2 | -4.31%
29 | CCS(=O)(=O)N1CCC2(CC1)CC(Oc1ccccn1)CO2 (stereo not given) | -0.51%
30 | CN(CCNC(=O)NCc1ccncc1)C1CCCC1 | -2.09%
31 | CO[C@@H]1CC[C@H]2[C@H]1OCCN2C(=O)c1ccc(C)o1 | 2.26%
32 | CC(C)n1ccnc1CN1CCCN(C(=O)c2cc(Cl)c[nH]2)CC1 | 3.35%
33 | COC[C@@H]1CC[C@H]2[C@H](CCN2S(=O)(=O)c2ccc(OC)cc2)O1 | -2.58%
34 | CN(C)C(=O)Cc1nc(CN2CCOC(Cn3cccn3)C2)cs1 (stereo not given) | -3.5%
35 | COc1ccccc1-c1cc(C(F)(F)F)c2c(C)nn(CC(=O)O)c2n1 | 3.1%
36 | CS(=O)(=O)NC1CCN(C(=O)NCCc2ccccc2F)CC1 | -3.88%
37 | O=C(CSC1=NS(=O)(=O)c2cc(F)ccc2N1)c1ccc(Cl)cc1 | 5.12%
38 | O=C1COc2c(cccc2C(=O)N2CCCCC2Cn2cccn2)N1 (stereo not given) | -0.721%
39 | CCN(CC)C1CCN(C(=O)NCc2c(C)noc2C)CC1 | 0.182%
40 | CS(=O)(=O)N1CC[C@H]2C[C@@H](C(=O)N3CCOCC3)O[C@@H]2C1 | 2.65%

Molecular target: Shiga toxin 2 (Escherichia coli O157:H7) (UniProt P09385+P09386)
Experiment: E. coli 0.157:H7 Shiga Toxin SOP - stx2 screening assay
Assay type: functional
Design: scale not given: direction of the effect not stated beside the values
Conditions: 30 µM

Row | Structure (SMILES) | Percent Effect
41 | CCn1cc(NC(=O)C2CCN(CCOC(C)C)CC2)cn1 | 17.1%
42 | CCc1nccn1C1CCCN(C(=O)c2cn3c(C)cccc3n2)C1 (stereo not given) | 4.17%
43 | c1ccc(Cc2noc(CNC3CCc4ncnn4C3)n2)cc1 (stereo not given) | 2.15%
44 | COCC1CC2(CCN(C(=O)c3ccc(OC)c(Cl)c3)CC2)CO1 (stereo not given) | -4.71%
45 | Cc1c(C2CCCN(C(=O)Cc3ccccn3)C2)n2c(nc1=O)CCC2 (stereo not given) | -14.2%
46 | CN1C(=O)C[C@@H]2[C@@H]1CCN2C(=O)c1ccc[nH]1 | -6.89%
47 | COCCc1ncc(CN2CCC(Oc3ccccc3C)CC2)cn1 | 1.32%
48 | N#Cc1ccc(OCCCN2CCc3cncnc3C2)cc1 | -20.7%
49 | CCC1=N[C@@]2(CC[C@@H]3CN(CC(=O)N(C)C)C[C@@H]32)C(=O)N1CC1CC1 | -27.3%
50 | O=C(NCC(=O)N1CCCCC1)c1ccc(Cl)cc1I | 1.85%
51 | Cc1cc(CN(C)C(=O)C2CCCN(C(=O)c3cccs3)C2)no1 (stereo not given) | -56.4%
52 | Cc1nc(CNCC2CCCN2c2cccnn2)no1 (stereo not given) | -15.8%
53 | Cc1cc(=O)[nH]c(SCC(=O)N(C)CC2Cc3ccccc3CN2C)n1 (stereo not given) | 5.78%
54 | CN(C)CC1CN(Cc2coc(-c3ccccc3Cl)n2)CCO1 (stereo not given) | -26.4%
55 | Cc1oc(C)c(C(=O)NCc2ccccn2)c1C | 26.9%
56 | c1ccc(-c2noc(CN3CCC(c4ccn[nH]4)CC3)n2)cc1 | -15.7%
57 | O=C(Cn1nc(-c2ccc(F)cc2)oc1=O)NCc1ccc(F)cc1 | 32.8%
58 | COC(=O)CNC(=O)CSCc1nc(O)c2cc(C(C)C)sc2n1 | -7.38%
59 | O=C(c1cccnc1)N1C[C@@H]2CC[C@H](C1)N(Cc1cc(F)ccc1F)C2 | 1.2%
60 | COc1ccc(CC(=O)N2CCCC2Cn2cccn2)cc1F (stereo not given) | 15.1%

Row | Structure (SMILES) | Percent Effect
61 | Cc1ccc(CN2CCCC3(CCN(S(=O)(=O)N(C)C)C3)C2)o1 (stereo not given) | 10.6%
62 | COc1ccc(C)cc1S(=O)(=O)NCC(c1cccn1C)N(C)C (stereo not given) | 2.58%
63 | Cc1ccoc1-c1nnc(CNCC2CCCN2c2cccnn2)o1 (stereo not given) | 5.85%
64 | CN(C)c1ncc(CN2CCOC(C(=O)Nc3ccccc3)C2)cn1 (stereo not given) | -0.28%
65 | Cc1cc2c(cc1C(=O)N1CC[C@H](CO)[C@@H](O)C1)OCCO2 | 8.21%
66 | O=C(c1ccccn1)N1C[C@@H]2CC[C@H](C1)N(C(=O)CCc1ccsc1)C2 | -55.7%
67 | CS(=O)(=O)N1C[C@@H]2CC[C@H](C1)N(Cc1cscn1)C2=O | -13.6%
68 | O=C(c1ccc[nH]1)N1C[C@H]2CC[C@@H]1CN(c1ncccn1)C2 | -5.71%
69 | CCS(=O)(=O)N1CCC2(CC1)CC(Oc1ccccn1)CO2 (stereo not given) | 0.988%
70 | CN(CCNC(=O)NCc1ccncc1)C1CCCC1 | 8.07%
71 | CO[C@@H]1CC[C@H]2[C@H]1OCCN2C(=O)c1ccc(C)o1 | -16.7%
72 | CC(C)n1ccnc1CN1CCCN(C(=O)c2cc(Cl)c[nH]2)CC1 | -53.1%
73 | COC[C@@H]1CC[C@H]2[C@H](CCN2S(=O)(=O)c2ccc(OC)cc2)O1 | 1.36%
74 | CN(C)C(=O)Cc1nc(CN2CCOC(Cn3cccn3)C2)cs1 (stereo not given) | -20.8%
75 | COc1ccccc1-c1cc(C(F)(F)F)c2c(C)nn(CC(=O)O)c2n1 | -13.7%
76 | CS(=O)(=O)NC1CCN(C(=O)NCCc2ccccc2F)CC1 | -19.2%
77 | O=C(CSC1=NS(=O)(=O)c2cc(F)ccc2N1)c1ccc(Cl)cc1 | -0.176%
78 | O=C1COc2c(cccc2C(=O)N2CCCCC2Cn2cccn2)N1 (stereo not given) | 27.1%
79 | CCN(CC)C1CCN(C(=O)NCc2c(C)noc2C)CC1 | -1.12%
80 | CS(=O)(=O)N1CC[C@H]2C[C@@H](C(=O)N3CCOCC3)O[C@@H]2C1 | 5.94%
